# Measured values taken from article PMC8384837, “Expanding the binding specificity for RNA recognition by a PUF domain”.
# Key:
# Assay in all cases: yeast three-hybrid, YBZ-1, SC-Leu-His + 0.5 mM 3-AT, 4 days
# Conditions in all cases: tags: N-Gal4 AD-HA kept; label: inside an RPR1-promoter hybrid RNA with tandem MS2 sites; ssRNA
# PUM1 PUF domain R8-LWR = PUM1 PUF domain R8-LWR (Homo sapiens, UniProt Q14671 828-1176, N1122L;Y1123W;Q1126R)
# How it was run: (§1)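 A centromeric plasmid in strain YBZ-1 co-expressed Pumilio-1 PUF domain libraries, randomized at the three base-contacting residues of each repeat, with matching RNA elements; the strain carries a LexA–MS2 coat fusion and a HIS3 reporter. After four days on SC-Leu (input) or SC-Leu-His + 0.5 mM 3-AT (selection), the repeat regions were PCR-amplified and Illumina-sequenced. The interaction score is the log change in variant frequency from input to selection, using log2 and a pseudocount of 1 where absent.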
# PUM1 PUF domain R8-VWQ = PUM1 PUF domain R8-VWQ (Homo sapiens, UniProt Q14671 828-1176, N1122V;Y1123W)
# How it was run: as §1
# PUM1 PUF domain R8-SWG = PUM1 PUF domain R8-SWG (Homo sapiens, UniProt Q14671 828-1176, N1122S;Y1123W;Q1126G)
# How it was run: as §1
# PUM1 PUF domain R8-RGK = PUM1 PUF domain R8-RGK (Homo sapiens, UniProt Q14671 828-1176, N1122R;Y1123G;Q1126K)
# How it was run: as §1
# PUM1 PUF domain R4-SNM = PUM1 PUF domain R4-SNM (Homo sapiens, UniProt Q14671 828-1176, N971S;H972N;Q975M)
# How it was run: as §1
# PUM1 PUF domain R3-APF = PUM1 PUF domain R3-APF (Homo sapiens, UniProt Q14671 828-1176, C935A;R936P;Q939F)
# How it was run: as §1
# PUM1 PUF domain R7-GGN = PUM1 PUF domain R7-GGN (Homo sapiens, UniProt Q14671 828-1176, S1079G;N1080G;E1083N)
# How it was run: as §1
# PUM1 PUF domain R7-RVV = PUM1 PUF domain R7-RVV (Homo sapiens, UniProt Q14671 828-1176, S1079R;N1080V;E1083V)
# How it was run: as §1
# PUM1 PUF domain R3-KSG = PUM1 PUF domain R3-KSG (Homo sapiens, UniProt Q14671 828-1176, C935K;R936S;Q939G)
# How it was run: as §1
# PUM1 PUF domain R4-EWY = PUM1 PUF domain R4-EWY (Homo sapiens, UniProt Q14671 828-1176, N971E;H972W;Q975Y)
# How it was run: as §1
sequence,measurement,setting,value
GGCUAGAACUAGUGGAUCCCCCGGCGCCCGGCGGCUCGAGCCCGGGUAAGCGUAAAUAGUCUGCAUGCCGCCGGGCGCCAUGCCUGCAGGUCGACUCUAGAAAACAUG,binding signal,PUM1 PUF domain R8-LWR,4.82 log2 enrichment (interaction score)
same,binding signal,PUM1 PUF domain R8-VWQ,2.89 log2 enrichment (interaction score)
same,binding signal,PUM1 PUF domain R8-SWG,2.43 log2 enrichment (interaction score)
same,binding signal,PUM1 PUF domain R8-RGK,2.62 log2 enrichment (interaction score)
GGCUAGAACUAGUGGAUCCCCCGGCGCCCGGCGGCUCGAGCCCGGGUAAGUGUAAAUAGUCUGCAUGCCGCCGGGCGCCAUGCCUGCAGGUCGACUCUAGAAAACAUG,binding signal,PUM1 PUF domain R8-LWR,4.7 log2 enrichment (interaction score)
same,binding signal,PUM1 PUF domain R4-SNM,2 log2 enrichment (interaction score)
same,binding signal,PUM1 PUF domain R8-SWG,2.95 log2 enrichment (interaction score)
same,binding signal,PUM1 PUF domain R8-RGK,0.16 log2 enrichment (interaction score)
same,binding signal,PUM1 PUF domain R3-APF,5.42 log2 enrichment (interaction score)
GGCUAGAACUAGUGGAUCCCCCGGCGCCCGGCGGCUCGAGCCCGGGUAAGUUUAAAUAGUCUGCAUGCCGCCGGGCGCCAUGCCUGCAGGUCGACUCUAGAAAACAUG,binding signal,PUM1 PUF domain R7-GGN,3.78 log2 enrichment (interaction score)
same,binding signal,PUM1 PUF domain R7-RVV,2.58 log2 enrichment (interaction score)
GGCUAGAACUAGUGGAUCCCCCGGCGCCCGGCGGCUCGAGCCCGGGUAAGUGUAAUUAGUCUGCAUGCCGCCGGGCGCCAUGCCUGCAGGUCGACUCUAGAAAACAUG,binding signal,PUM1 PUF domain R3-KSG,2.51 log2 enrichment (interaction score)
GGCUAGAACUAGUGGAUCCCCCGGCGCCCGGCGGCUCGAGCCCGGGUAAGUGUAUAUAGUCUGCAUGCCGCCGGGCGCCAUGCCUGCAGGUCGACUCUAGAAAACAUG,binding signal,PUM1 PUF domain R4-SNM,2.9 log2 enrichment (interaction score)
same,binding signal,PUM1 PUF domain R4-EWY,5.52 log2 enrichment (interaction score)
